Autophagy HCS: alters autophagy in cells. calls only at 10 µM (by protocol). 190,000 tested, 0.98% active. MEF GFP-LC3 puncta imaging; test concentration mostly 10 µM;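 active = percentage of spot-positive cells more than 3 SD above its plate mean, without a fluorescence outlier flag or 80% toxicity; inconclusive = no clear call, values can overlap the other calls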;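 note: spot-positive cell cutoff set from DMSO-treated cells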
HCT116 PTEN-null: growth suppressors of cells with PTEN tumor suppressor deletion; HCT116 PTEN-null viability, CellTiter-Glo, 60 h; active compounds read low; viability, % at 10 µM; 140,000 tested, 1.2% active; AID 827;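 active = viability at or below a set limit, 4 SD under the median of all tested compounds, cut at about 3.7% in these data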;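 note: PTEN knockout HCT116 line with beta catenin targeted HCT116 as companion control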
Lmaj promast: Leishmania major promastigote growth inhibition; Leishmania major promastigotes, resazurin fluorescence viability; inhibition, % at 10 µM; 200,000 tested, 9% active; AID 1063; in the data active = inhibition above about 50%;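 note: promastigotes grown with compound for 44 hours at 28 °C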
Insulin prom up: MIN6 insulin promoter up-regulation; MIN6 insulin promoter-GFP reporter, high-content imaging; active compounds read high; z-score at 5 µM; 190,000 tested, 0.3% active; AID 1625;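 active = z-score above 3 at 5 µM with at least 500 cells counted in the well; inconclusive = wells under 500 cells, flagged as cytotoxic or low count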
INS promoter inh: TRM-6 insulin promoter activity inhibition | TRM-6 cells (human fetal islet line), insulin promoter-eGFP reporter, imaging; reporter expression induced with tamoxifen | inhibition, % at 2 µM | 130,000 tested, 0.9% active;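 active = inhibition above the mean plus 3 SD, with well images judged a real hit on visual review, cut at about 60% in these data, passing the limit was not always enough; inconclusive = inhibition over the cutoff but images rejected on review; inactive = inhibition not above the cutoff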
HCT116 bCat-KO: beta-catenin-lacking colon tumor cell growth suppression; HCT116 beta-catenin knockout viability, CellTiter-Glo, 60 h; active compounds read low; viability, % at 10 µM; 140,000 tested, 1.5% active; AID 818;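 active = viability at or under a set limit, the compound median less 4 SD, cut at about 6% in these data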;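 note: 0% = Hyamine 1622 control at 20 µM and 100% = untreated cell control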
Numbers without * were called inactive; i = inactive; ? = inconclusive; . = not tested or not shown; + = active, no number. A selection: hits, their analogues and other compounds. The true share with any hit is near 9.6%.

SMILES | Autophagy HCS | HCT116 PTEN-null | Lmaj promast | Insulin prom up | INS promoter inh | HCT116 bCat-KO
O=C(c1cccc(NS(=O)(=O)c2ccc(F)c(F)c2)c1)N1CCN(Cc2ccccc2)CC1 | i | 93 | 59* | 0.78 | -48 | 90
O=C(/C=C/c1ccc(Cl)cc1Cl)Nc1ccc(CN2CCOCC2)cc1 | i | 20 | 70* | -0.51 | . | 17
COc1ccc(NC(=O)c2c(-c3ccccc3)noc2C)c(OC)c1 | i | 108 | 18 | -0.81 | -7 | 105
N/C(=N\OC(=O)/C=C/c1ccccc1Cl)c1ccccn1 | i | . | 2 | . | . | .
O=C1OC(c2ccc(F)cc2)=C/C1=C\c1ccc([N+](=O)[O-])o1 | i | . | 100* | 0.46 | -169 | .
O=C(Cc1ccccc1)Nc1ccccc1N1CCN(c2ccccc2)CC1 | i | 68 | 8 | 1.7 | . | 69
Cc1ccc(Sc2ccc(CN3CCCCC3)cc2[N+](=O)[O-])cc1 | i | . | 79* | -1.6 | . | .
O=C(Nc1ccc2nc(-c3ccco3)[nH]c2c1)c1ccco1 | i | 89 | 13 | 0.96 | 82* | 85
Clc1ccc(-n2c(SC/C=C/c3ccccc3)nnc2-c2cccnc2)cc1 | i | 67 | 74* | 0.17 | -14 | 68
COc1cnc(-c2ccccn2)nc1N(C)C | i | . | 100* | -2.2 | . | .
O=C(O)c1cc2c(o1)CCC/C2=N\O | i | 101 | 1 | 0.64 | -30 | 102
Cc1nn(Cc2ccc(Cl)c(Cl)c2)c(C)c1NC(=O)c1sc2ccccc2c1Cl | i | 79 | 1 | . | 20 | 84
CC(=O)c1cnc(-c2ccccc2Cl)s1 | i | . | -17 | 0.17 | 77* | .
COCC(=O)Nc1nnc(Cc2ccc(OC)c(OC)c2)s1 | i | 104 | 42 | 0.72 | 55 | 106
Cn1c(=O)oc2cc(S(=O)(=O)NCCC(=O)NCCc3ccccc3)ccc21 | i | 96 | -14 | 0.75 | -15 | 89
CCCCC(CC)Cn1c(O)c(/C=C2\C=NN=C2c2ccccc2)sc1=S (configuration not stated) | i | 1.6* | 5 | -0.24 | -6 | 2.1*
COc1ccc(CN2CC(=O)N(c3ccc(C)c(C)c3)C2=S)cc1OC | i | . | 52* | -0.47 | -92 | .
Cc1c(NS(=O)(=O)c2ccc(N3CCN(C)CC3)c([N+](=O)[O-])c2)c(=O)n(-c2ccccc2)n1C | i | . | -2 | -0.39 | 16 | .
CCC(C(=O)Nc1ccc(OC)c(Cl)c1)c1ccccc1 (configuration not stated) | i | 74 | 53* | 0.17 | 8 | 80
CC/C(=N\NC(=O)c1ccncc1)C12CC3CC(CC(C3)C1)C2 | i | 103 | 89* | . | 3 | 100
CCN(CC)S(=O)(=O)c1ccc(NC(=S)NC(=O)C(C)C)cc1 | i | 104 | 72* | 0.08 | -15 | 90
COc1ccc(C2(CNC(=O)c3ccc(OC)c([N+](=O)[O-])c3)CCCCC2)cc1OC | i | 69 | 87* | -0.44 | -55 | 73
COc1ccc(C(=O)n2nc(C#N)c(C#N)c2N)cc1 | . | . | . | -0.09 | . | .
COc1cc(CN(C)C)cc(C=O)c1O | i | . | -5 | 0.52 | . | .
CCOC(=O)c1c(NC(=O)CCl)sc(CN(C)C)c1-c1ccccc1 | i | . | 91* | -1.6 | . | .
SMILES | Autophagy HCS | HCT116 PTEN-null | Lmaj promast | Insulin prom up | INS promoter inh | HCT116 bCat-KO
O=C(CC(c1ccccc1)c1ccccc1O)NCc1ccccc1Cl (configuration not stated) | i | 67 | 51* | -0.84 | 19 | 79
COc1ccccc1N(C)S(=O)(=O)c1ccc(C(=O)OCC(=O)N(C)c2ccccc2)cc1 | i | . | 97* | -0.37 | . | .
CSCCC(NS(=O)(=O)c1ccc(F)cc1)C(=O)NCc1ccc(S(N)(=O)=O)cc1 (configuration not stated) | . | . | . | -0.32 | . | .
Oc1ccc2ccccc2c1CN1CCN(c2ccccc2)CC1 | i | 100 | -7 | 0.15 | 46 | 96
Cc1ccc(SCCNC(=O)CN2C(=O)c3ccccc3S2(=O)=O)cc1 | i | 107 | -10 | 0.29 | . | 99
OC(COCc1cccs1)CN1CCN(c2cccc(C(F)(F)F)c2)CC1 (configuration not stated) | i | 92 | 84* | 0.04 | . | 73
O=S(=O)(c1ccccc1Cl)N1CCCC1c1nc(-c2ccccc2Cl)no1 (configuration not stated) | i | 68 | 89* | . | -21 | 61
c1ccc(Nc2nc(-c3cccnc3)cs2)nc1 | i | 82 | 4 | 0.37 | 0 | 83
CCCC[n+]1ccn(-c2nc3ccccc3nc2[N-]S(=O)(=O)c2ccc(C)cc2)c1 | i | 96 | 99* | 0.8 | -25 | 96
CCOc1ccc(S(=O)(=O)NCc2ccccc2OC)cc1 | i | . | 2 | -0.15 | -18 | .
Cc1cc(C(=O)Nc2nc3c(C)cccc3s2)c(C)o1 | i | 90 | 14 | -1 | -13 | 85
Cc1nc2sc3c(c2c2nnc(SCC(=O)NCc4ccco4)n12)CCCC3 | i | 80 | 9 | 0.56 | -28 | 91
CCOC(=O)Cc1c(C)nc2c(-c3cccc(Br)c3)cnn2c1C | i | 88 | -8 | -0.3 | . | 83
CC1CCCCN1S(=O)(=O)c1ccc(N(C(=O)c2cnccn2)C(C(=O)NC2CCCC2)c2cccs2)cc1 (configuration not stated) | i | 84 | 93* | -1.1 | 5 | 87
O=C(Nc1ccccc1)Nc1ccc(C(=O)N2CCCC2)cc1 | i | . | -3 | 0.52 | . | .
COc1cccc(NC(=O)CSc2nnc(Cn3cnc([N+](=O)[O-])n3)n2C)c1 | i | 94 | -3 | -0.45 | 33 | 91
CCOC(=O)C1(Cc2ccccc2C(F)(F)F)CCN(C(C)CCn2cccn2)CC1 (configuration not stated) | i | . | 49 | -0.8 | -50 | .
Clc1ccc(Cn2nnc(-c3ccc(CN4CCOCC4)cc3)n2)cc1 | i | 88 | 96* | -0.3 | . | 91
C=CCOc1ccccc1/C=c1\sc2nc(=O)c(C)nn2c1=O | i | 74 | 100* | . | -43 | 78
Cn1c(C(=O)NCCN2CCN(c3ccccc3F)CC2)cc2c(=O)n(C)c3ccccc3c21 | i | 69 | 51* | -0.19 | . | 70
CCCc1cc(-n2ccnc2)n2c(nc3ccccc32)c1C#N | i | 46 | 4 | 5.5* | -7 | 72
CC(C)NC(=O)C1CCN(C(=O)c2cc3sccc3n2Cc2ccc(F)cc2)CC1 | i | 79 | 13 | 0.54 | . | 77
OC(CNC1CCCC1)COc1ccc(-c2ccccc2)cc1 (configuration not stated) | i | . | 98* | -0.66 | . | .
COc1ccc(-c2c(C)[nH]n3c(=O)c(Cc4ccccc4)c(C)nc23)cc1OC | i | . | 17 | -0.96 | . | .
COC(=O)c1sc2nc(C)cc(-c3ccccc3)c2c1N | i | 88 | 3 | . | . | 88
O=C(NC12CC3CC(CC(C3)C1)C2)c1cc2nc(-c3ccco3)cc(C(F)(F)F)n2n1 | i | 74 | 47 | -1.2 | . | 81
Cc1cc(NS(=O)(=O)c2ccc(NC(=O)CSc3nc4ncc(Cl)cc4[nH]3)cc2)nc(C)n1 | . | . | . | 0.08 | . | .
